# Laboratory results as given in ChEMBL document CHEMBL3988442, “University of Dundee, Small-Polar-MMV Screening Library” (2021).
# For part of these data: Entries with a potency or affinity are not part of this list.
# Assays:
# Set-up in all cases: scale not given: direction of the effect not stated beside the values
# [1] = target: Protein translocase subunit SecA (Escherichia coli (strain K12)) (UniProt P10408); experiment: Assay to Identify E. coli SecA ATPase Inhibitors; assay type: functional; settings: 30 µM
# [2] = target: T1, Ubiquitin-activating enzyme e1, putative (Leishmania donovani (strain BPK282A1)) (UniProt E9BSI1); experiment: Leishmania donovani Ubiquitin Activating Enzyme (LdE1); assay type: functional; settings: 30 µM
# T1 sequence (whole entry): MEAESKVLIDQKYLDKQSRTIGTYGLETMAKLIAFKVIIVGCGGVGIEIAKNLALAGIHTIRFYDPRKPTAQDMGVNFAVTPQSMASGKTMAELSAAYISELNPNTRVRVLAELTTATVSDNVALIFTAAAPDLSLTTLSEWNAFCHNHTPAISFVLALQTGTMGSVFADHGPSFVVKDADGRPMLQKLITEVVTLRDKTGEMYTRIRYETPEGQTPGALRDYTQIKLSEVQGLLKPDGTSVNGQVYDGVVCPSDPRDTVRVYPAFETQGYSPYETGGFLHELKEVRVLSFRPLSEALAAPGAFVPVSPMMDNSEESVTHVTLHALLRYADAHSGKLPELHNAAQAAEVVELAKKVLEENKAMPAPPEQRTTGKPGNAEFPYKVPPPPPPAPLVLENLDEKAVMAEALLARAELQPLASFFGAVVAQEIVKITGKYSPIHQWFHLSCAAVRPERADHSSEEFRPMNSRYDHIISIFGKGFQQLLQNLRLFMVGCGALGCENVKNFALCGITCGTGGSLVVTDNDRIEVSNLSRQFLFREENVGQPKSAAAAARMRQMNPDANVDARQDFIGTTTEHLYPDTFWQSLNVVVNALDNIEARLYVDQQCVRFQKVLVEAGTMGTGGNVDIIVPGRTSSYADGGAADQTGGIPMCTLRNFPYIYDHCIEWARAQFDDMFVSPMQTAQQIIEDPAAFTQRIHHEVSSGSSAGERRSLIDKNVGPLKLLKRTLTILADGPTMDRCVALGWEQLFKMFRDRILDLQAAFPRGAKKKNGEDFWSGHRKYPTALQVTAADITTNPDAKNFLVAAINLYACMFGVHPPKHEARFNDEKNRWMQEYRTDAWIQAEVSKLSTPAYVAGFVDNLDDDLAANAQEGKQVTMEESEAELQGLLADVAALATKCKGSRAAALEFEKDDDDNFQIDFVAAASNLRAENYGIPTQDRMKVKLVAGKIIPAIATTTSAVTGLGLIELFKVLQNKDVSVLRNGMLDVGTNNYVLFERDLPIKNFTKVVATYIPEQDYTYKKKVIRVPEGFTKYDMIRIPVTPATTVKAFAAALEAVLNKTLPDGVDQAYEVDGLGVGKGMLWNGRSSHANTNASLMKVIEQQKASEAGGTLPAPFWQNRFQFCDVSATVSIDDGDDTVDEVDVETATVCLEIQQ
# [3] = target: AMP-activated protein kinase, AMPK (Homo sapiens) (UniProt P54646+O43741+P54619+Q9UGJ0+Q9Y478+Q13131+Q9UGI9); experiment: AMP-dependent Kinase enzyme assay. An in vitro enzyme assay that detects ADP turnover that is directly proportional to AMPK activity. This uses naive AMPK that is activated during the assay with MK-8722; assay type: functional; settings: 30 µM
# [4] = target: Sialic acid-binding Ig-like lectin 9 (Homo sapiens) (UniProt Q9Y336); experiment: Hs-Siglec9 ALPHAscreen SOP 20170721; settings: 10 µM
# Trypanosoma cruzi = experiment: Trypanosoma cruzi phosphomannomutase and mannose-1-phosphate guanylyltransferase assay; assay type: functional; settings: 10 µM
# [5] = target: T2, Arginase-2, mitochondrial (Homo sapiens) (UniProt P78540); experiment: in vitro enzyme assay to detect the production of urea directly proportional to the activity of Arginase II; assay type: functional; settings: 33.3 µM; note: in the data most compounds retested in dose-response had high values
# T2 sequence (whole entry): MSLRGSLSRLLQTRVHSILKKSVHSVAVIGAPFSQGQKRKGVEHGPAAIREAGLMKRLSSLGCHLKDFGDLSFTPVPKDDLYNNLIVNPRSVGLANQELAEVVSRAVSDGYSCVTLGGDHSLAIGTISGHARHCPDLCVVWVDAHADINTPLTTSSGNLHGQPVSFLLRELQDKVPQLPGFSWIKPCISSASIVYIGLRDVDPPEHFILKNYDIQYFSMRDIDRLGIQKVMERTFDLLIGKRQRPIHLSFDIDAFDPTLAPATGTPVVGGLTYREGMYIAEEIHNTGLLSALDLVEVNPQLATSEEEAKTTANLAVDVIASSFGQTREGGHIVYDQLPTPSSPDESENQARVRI
# [6] = target: T3, Proteasome subunit beta (Trypanosoma cruzi) (UniProt O96673); experiment: Trypanosoma cruzi proteasome chymotrypsin-like activity (TcProtChymo) assay.; note: in the data most compounds retested in dose-response had high values; assay type: functional; settings: 9.37 µM
# T3 sequence (whole entry): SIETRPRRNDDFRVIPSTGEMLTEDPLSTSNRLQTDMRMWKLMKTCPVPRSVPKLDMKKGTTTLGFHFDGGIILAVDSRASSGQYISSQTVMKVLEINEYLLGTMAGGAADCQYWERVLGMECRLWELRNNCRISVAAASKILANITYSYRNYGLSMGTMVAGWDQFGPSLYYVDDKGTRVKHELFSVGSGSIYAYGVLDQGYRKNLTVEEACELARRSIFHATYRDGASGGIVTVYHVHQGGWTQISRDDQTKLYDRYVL
# Homo sapiens = species: Homo sapiens; experiment: To identify inhibition of the IFN signalling (Jak-Stat) pathway via expression of an eGFP reporter gene under the control of an IFN-stimulated response element (ISRE) containing MxA promoter.; assay type: functional; settings: 30 µM
# [7] = target: T4, Tyrosyl-tRNA synthetase, putative (Trypanosoma cruzi (strain CL Brener)) (UniProt Q4DSP6); experiment: Trypanosoma cruzi tyrosyl tRNA synthetase (TcYRS) _High Tyrosine SOP; assay type: functional; settings: 30 µM; note: in the data most compounds retested in dose-response had high values
# T4 sequence (whole entry): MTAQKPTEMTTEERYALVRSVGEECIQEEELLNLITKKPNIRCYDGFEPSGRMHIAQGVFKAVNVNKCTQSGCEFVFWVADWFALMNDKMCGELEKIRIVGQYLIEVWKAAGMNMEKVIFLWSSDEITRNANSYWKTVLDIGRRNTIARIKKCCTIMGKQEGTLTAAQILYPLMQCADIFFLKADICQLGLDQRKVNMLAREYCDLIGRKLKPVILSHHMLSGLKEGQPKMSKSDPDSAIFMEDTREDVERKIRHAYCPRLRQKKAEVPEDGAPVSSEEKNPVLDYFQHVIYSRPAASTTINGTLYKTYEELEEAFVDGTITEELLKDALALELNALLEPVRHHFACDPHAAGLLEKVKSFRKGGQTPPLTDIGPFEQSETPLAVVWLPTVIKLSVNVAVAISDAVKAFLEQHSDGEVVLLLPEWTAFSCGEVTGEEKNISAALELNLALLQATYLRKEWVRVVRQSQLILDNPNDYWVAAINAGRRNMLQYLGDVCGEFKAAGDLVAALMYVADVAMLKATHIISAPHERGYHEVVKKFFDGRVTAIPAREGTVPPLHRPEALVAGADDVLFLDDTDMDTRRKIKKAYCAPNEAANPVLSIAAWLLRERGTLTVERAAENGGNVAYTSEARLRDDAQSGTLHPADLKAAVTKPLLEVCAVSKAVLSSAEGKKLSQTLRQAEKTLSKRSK
# [8] = target: T4, Tyrosyl-tRNA synthetase, putative (Trypanosoma cruzi (strain CL Brener)); experiment: Trypanosoma cruzi tyrosyl tRNA synthetase (TcYRS) SOP; assay type: functional; settings: 30 µM
# [9] = target: Chromo domain-containing protein 1 (Saccharomyces cerevisiae (strain ATCC 204508 / S288c) (Baker's yeast)) (UniProt P32657); experiment: ScCHD-1 Enzyme Inhibition Assay; assay type: functional; settings: 30 µM; note: in the data most compounds retested in dose-response had high values
# Sequence of Chromo domain-containing protein 1 (Saccharomyces cerevisiae (strain ATCC 204508 / S288c) (Baker's yeast)) (P32657 whole entry, the tested form may be a part): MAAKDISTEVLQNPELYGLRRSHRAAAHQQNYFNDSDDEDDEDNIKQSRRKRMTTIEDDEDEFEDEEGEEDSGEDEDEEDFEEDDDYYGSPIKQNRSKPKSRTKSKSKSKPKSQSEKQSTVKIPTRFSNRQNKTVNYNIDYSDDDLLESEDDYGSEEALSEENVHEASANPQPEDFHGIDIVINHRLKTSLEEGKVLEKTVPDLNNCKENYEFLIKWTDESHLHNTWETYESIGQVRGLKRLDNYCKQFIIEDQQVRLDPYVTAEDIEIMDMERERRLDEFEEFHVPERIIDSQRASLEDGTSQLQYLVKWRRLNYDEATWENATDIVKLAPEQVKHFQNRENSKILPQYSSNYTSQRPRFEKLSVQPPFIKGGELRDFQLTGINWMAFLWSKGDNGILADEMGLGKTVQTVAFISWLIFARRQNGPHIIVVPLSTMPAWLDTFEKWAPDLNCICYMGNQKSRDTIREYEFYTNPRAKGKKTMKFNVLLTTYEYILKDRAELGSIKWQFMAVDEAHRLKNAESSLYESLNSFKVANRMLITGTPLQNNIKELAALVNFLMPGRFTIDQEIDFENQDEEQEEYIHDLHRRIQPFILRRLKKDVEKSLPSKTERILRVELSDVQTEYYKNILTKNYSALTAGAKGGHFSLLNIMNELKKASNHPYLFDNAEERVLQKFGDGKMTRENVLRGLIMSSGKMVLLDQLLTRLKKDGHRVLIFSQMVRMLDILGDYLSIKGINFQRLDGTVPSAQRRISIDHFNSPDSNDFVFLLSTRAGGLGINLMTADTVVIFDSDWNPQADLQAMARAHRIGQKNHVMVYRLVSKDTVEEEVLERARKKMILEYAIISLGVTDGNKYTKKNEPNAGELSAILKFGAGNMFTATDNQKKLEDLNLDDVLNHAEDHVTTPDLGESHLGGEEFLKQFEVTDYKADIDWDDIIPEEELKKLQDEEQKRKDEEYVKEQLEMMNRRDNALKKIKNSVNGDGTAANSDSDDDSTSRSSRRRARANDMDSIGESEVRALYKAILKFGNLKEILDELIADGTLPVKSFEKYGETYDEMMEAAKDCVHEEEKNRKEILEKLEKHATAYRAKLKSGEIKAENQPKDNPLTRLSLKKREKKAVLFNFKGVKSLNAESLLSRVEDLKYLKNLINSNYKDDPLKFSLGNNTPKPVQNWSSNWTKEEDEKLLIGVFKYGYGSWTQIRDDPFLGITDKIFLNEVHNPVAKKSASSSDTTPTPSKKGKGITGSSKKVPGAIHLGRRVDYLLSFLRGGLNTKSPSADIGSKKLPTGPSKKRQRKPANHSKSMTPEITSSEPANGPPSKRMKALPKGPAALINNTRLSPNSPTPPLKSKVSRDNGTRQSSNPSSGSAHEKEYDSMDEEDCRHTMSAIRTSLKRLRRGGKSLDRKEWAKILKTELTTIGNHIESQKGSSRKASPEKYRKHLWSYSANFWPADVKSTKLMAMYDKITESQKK
# Sequence of Sialic acid-binding Ig-like lectin 9 (Homo sapiens) (Q9Y336 whole entry): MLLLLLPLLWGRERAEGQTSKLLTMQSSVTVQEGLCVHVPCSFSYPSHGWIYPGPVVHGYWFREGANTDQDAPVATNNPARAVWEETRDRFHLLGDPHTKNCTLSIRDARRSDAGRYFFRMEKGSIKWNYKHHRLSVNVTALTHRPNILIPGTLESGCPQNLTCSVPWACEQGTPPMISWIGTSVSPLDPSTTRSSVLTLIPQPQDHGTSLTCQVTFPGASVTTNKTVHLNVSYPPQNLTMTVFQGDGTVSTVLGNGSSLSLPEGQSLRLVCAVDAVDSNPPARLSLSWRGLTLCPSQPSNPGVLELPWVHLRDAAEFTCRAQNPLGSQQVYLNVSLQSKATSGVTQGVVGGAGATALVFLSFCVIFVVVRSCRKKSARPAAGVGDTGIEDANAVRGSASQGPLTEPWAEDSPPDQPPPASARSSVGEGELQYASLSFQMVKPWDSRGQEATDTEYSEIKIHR
# Sequence of Protein translocase subunit SecA (Escherichia coli (strain K12)) (P10408 whole entry): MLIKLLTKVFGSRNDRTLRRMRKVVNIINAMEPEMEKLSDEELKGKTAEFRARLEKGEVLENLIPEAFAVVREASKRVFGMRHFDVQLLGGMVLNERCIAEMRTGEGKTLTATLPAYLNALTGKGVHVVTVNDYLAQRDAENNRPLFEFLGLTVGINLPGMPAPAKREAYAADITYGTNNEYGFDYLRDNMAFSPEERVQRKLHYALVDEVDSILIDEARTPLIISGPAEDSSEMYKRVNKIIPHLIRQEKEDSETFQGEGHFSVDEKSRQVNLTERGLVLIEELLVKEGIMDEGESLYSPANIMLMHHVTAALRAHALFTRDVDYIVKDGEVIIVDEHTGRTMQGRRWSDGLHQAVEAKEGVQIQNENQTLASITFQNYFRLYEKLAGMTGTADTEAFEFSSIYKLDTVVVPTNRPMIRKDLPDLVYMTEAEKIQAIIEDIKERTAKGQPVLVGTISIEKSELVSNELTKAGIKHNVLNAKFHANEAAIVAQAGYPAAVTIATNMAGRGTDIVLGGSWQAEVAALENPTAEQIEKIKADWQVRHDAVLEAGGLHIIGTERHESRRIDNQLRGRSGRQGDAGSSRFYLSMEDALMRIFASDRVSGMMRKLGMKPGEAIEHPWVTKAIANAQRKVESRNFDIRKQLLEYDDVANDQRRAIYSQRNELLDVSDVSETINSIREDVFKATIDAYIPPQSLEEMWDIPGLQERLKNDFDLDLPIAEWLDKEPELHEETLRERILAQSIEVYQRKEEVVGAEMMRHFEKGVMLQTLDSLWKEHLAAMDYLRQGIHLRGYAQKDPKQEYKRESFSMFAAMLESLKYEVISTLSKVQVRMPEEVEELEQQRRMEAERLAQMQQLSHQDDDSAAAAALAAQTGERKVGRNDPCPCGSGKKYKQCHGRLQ
SMILES,Percent Effect [1],Percent Effect [2],Percent Effect [3],Percent Effect [4],Percent Effect (Trypanosoma cruzi),Percent Effect [5],Percent Effect [6],Percent Effect (Homo sapiens),Percent Effect [7],Percent Effect [8],Percent Effect [9]
COCCNC(=O)c1ccc(C)c(-n2cccc2)c1,2.25%,13.2%,4.41%,-4.12%,-3.8%,-2.37%,14.3%,-4.52%,7.45%,7.79%,-3.58%
COC[C@@]12CCO[C@@H]1CCN(C(=O)COc1ccccc1OC)C2,0.312%,8.22%,-2.94%,5.31%,-4.76%,-2.4%,17.2%,3.04%,5.21%,11.1%,-3.51%
COc1ccc(OCCc2sc(C3(O)CCCNCC3)nc2C)cc1 (stereo unspecified),-5.55%,6.76%,2.86%,1.72%,0.198%,-6.73%,13.6%,21%,-3.23%,9.09%,-24.4%
CC(=O)Nc1cc(C(=O)N2CCOCC2c2ccc(C)o2)ccc1F (stereo unspecified),-3.55%,2.67%,-3.55%,-1.06%,-2.43%,-1.04%,4.18%,-20.8%,0.546%,3.7%,1.78%
CC(C)c1noc(CN2CCC3(CCCO3)CCC2=O)n1 (stereo unspecified),-8.4%,2.67%,0.336%,-1.54%,-3.8%,-0.521%,2.27%,25.6%,1.64%,6.17%,-6.74%
Cc1cnc(CN2CCOC(CNc3cccnn3)C2)cn1 (stereo unspecified),0.476%,-7.79%,-0.781%,0.564%,-6.74%,8.54%,0.676%,17.9%,0.971%,-2.44%,-5.93%
CC(C)CN1C[C@H]2CCN(Cc3cccnc3)CC[C@H]2S1(=O)=O,-4.38%,8.11%,2.04%,-0.964%,-2.05%,-5.41%,16.2%,21.9%,1.08%,5.13%,1%
O=C(CCc1cnn(-c2ccccc2)c1)N1CCCC(n2cccn2)C1 (stereo unspecified),-2.31%,10.5%,2.58%,12.9%,3.38%,4.98%,0.668%,14.7%,8.33%,17.1%,-11.6%
CC(CCc1ccccc1)NC(=O)Nc1cnn(CC(N)=O)c1 (stereo unspecified),-2.21%,16.5%,-2.88%,2.1%,-1.74%,-4.52%,17.8%,8.25%,3.12%,20.2%,-26.2%
CC(C)n1ncc2cc(NC(=O)N3CCC(N4CCCC4)C3)cnc21 (stereo unspecified),-1.2%,-5.41%,-12.5%,7.73%,4.74%,-5.73%,12%,3.87%,-7.92%,23.2%,-5.17%
Cc1nc(CNCC2CCCN2c2cccnn2)cs1 (stereo unspecified),-2.04%,-2.63%,1.93%,0.202%,-3.38%,6.51%,-1.84%,14.7%,2.45%,0%,4.5%
COC(=O)CCc1c(C)nc2cc(O)nn2c1C,-4.39%,20.8%,-48.9%,6.03%,1.31%,-3.92%,9.46%,6.61%,9.71%,21.9%,-9.77%
CCOc1ccc(C(C)NC(=O)N2CCC(C(N)=O)CC2)cc1OC (stereo unspecified),-4.66%,10.8%,4.64%,6.99%,6.76%,1.43%,14.7%,4.99%,5.82%,12.2%,-0.606%
CCC(CC)C(O)CNC(=O)Nc1cc(C)nn1C (stereo unspecified),-6.46%,5.06%,0.487%,6.21%,6.7%,-1.9%,5.16%,-23.6%,1.48%,16.5%,-6.04%
CN(CC1CC1)C(=O)CN(Cc1cccc(O)c1)C1CCC(O)CC1 (stereo unspecified),-0.997%,-2.7%,-5.33%,8.92%,1.07%,24.6%,11.1%,12%,0%,1.24%,0.446%
CCN(CC)S(=O)(=O)N1CCCC(c2cccc(C(=O)O)c2)C1 (stereo unspecified),-3.72%,16.2%,-6.67%,19.8%,6.56%,0.952%,10.9%,5.56%,6.88%,17.1%,-5.44%
N#Cc1ccc(C(=O)N2CC[C@H]3[C@@H]2CCC(=O)N3c2cccnc2)cc1,-4.52%,13.5%,3.21%,-7.6%,-2.44%,3.5%,18.3%,-4.58%,1.08%,12.8%,-4.36%
Cc1ccc(CN2CCc3ncnc(C4CC4)c3CC2)s1,1.05%,5.33%,5.76%,-4.5%,-5.41%,-54.3%,6.15%,43.3%,8.33%,12.5%,-7.16%
CCn1ncnc1C(NC(=O)CC1CCN(C(C)C)CC1)C1CC1 (stereo unspecified),-12.1%,-2.7%,-3.06%,-6.3%,-6.16%,-1.74%,3.18%,-5.64%,-2.15%,1.24%,-3.37%
c1ccc2c(N3CCCCC3Cn3cncn3)ncnc2c1 (stereo unspecified),-4.99%,2.67%,-0.541%,0.114%,-0.876%,3.12%,8.54%,16.2%,2.73%,6.17%,-6.35%
Cc1cc(C)n(CC2CCCN2C(=O)c2ccc3[nH]nnc3c2)n1 (stereo unspecified),-4.12%,5.48%,5.75%,0.134%,-2.35%,5.46%,14.4%,4.89%,1.07%,10%,-3.11%
